In PubChem BioAssay AID1117299 (National Center for Advancing Translational Sciences (NCATS), 2015) one finds AC50 and outcome data, which are given here for 25 compounds.

More than one record can exist for a structure, and the calls need not agree. Activity calls are given as the source filed them. Calls follow the shape of the full dose curve.

The conditions of the experiment: Ebola virus entry assay, green fluorescence channel.
For `C[C@]12CC[C@@H]3c4ccc(O)cc4C[C@@H](CCCCCCCCCS(=O)CCCC(F)(F)C(F)(F)F)[C@H]3[C@@H]1CC[C@@H]2O` (stereo partly specified), the AC50 is 3060 nM (active).

As to `Cc1nnc(C(C)C)n1C1C[C@H]2CC[C@@H](C1)N2CC[C@H](NC(=O)C1CCC(F)(F)CC1)c1ccccc1` (stereo partly specified), the call was inactive.

For the compound `COC(=O)Nc1nc2ccc(C(=O)c3cccs3)cc2[nH]1`, the AC50 is 685 nM (active).

In the case of `CN1[C@@H]2CC[C@H]1CC(OC(c1ccccc1)c1ccccc1)C2` (stereo partly specified), the AC50 was 3060 nM (active).

In the case of `CN1CCN(CCCN2c3ccccc3Sc3ccc(C(F)(F)F)cc32)CC1`, the outcome was inactive.

On to `CNCCCC12CCC(c3ccccc31)c1ccccc12`, for which the AC50 is 6850 nM (active).

Consider `CC/C(=C(\c1ccccc1)c1ccc(OCCN(C)C)cc1)c1ccccc1`, for which the compound was classed as inactive and the AC50 was 1530 nM (active).

Regarding `CN(C)CCOc1ccc(/C(=C(/CCCl)c2ccccc2)c2ccccc2)cc1`, the AC50 is 1930 nM (active).

As to `CO[C@H]1C[C@@H]2CC[C@@H](C)[C@@](O)(O2)C(=O)C(=O)N2CCCC[C@@H]2C(=O)O[C@H]([C@@H](C)C[C@@H]2CC[C@H](O)[C@H](OC)C2)CC(=O)[C@H](C)C=C(C)[C@@H](O)[C@@H](OC)C(=O)[C@H](C)C[C@H](C)C=CC=CC=C1C`, the AC50 is 17700 nM (active).

Take `CN(C)CCCN1c2ccccc2CCc2ccc(Cl)cc21`: the AC50 was 7690 nM (active).

Take `C[C@@H]1O[C@@H](O[C@H]2CC[C@@]3(C)[C@H](CC[C@@H]4[C@H]3C[C@@H](O)[C@]3(C)[C@@H](C5=CC(=O)OC5)CC[C@]43O)C2)C[C@H](O)[C@@H]1O[C@H]1C[C@H](O)[C@H](O[C@H]2C[C@H](O)[C@@H](O)[C@@H](C)O2)[C@H](C)O1` (stereo in doubt): the AC50 was 112 nM (active).

With `CC[C@]1(O)C[C@H]2CN(CCc3c([nH]c4ccccc34)[C@@](C(=O)OC)(c3cc4c(cc3OC)N(C=O)[C@H]3[C@@](O)(C(=O)OC)[C@H](OC(C)=O)[C@]5(CC)C=CCN6CC[C@]43[C@@H]65)C2)C1`, the AC50 was 217 nM (active).

As to `CCCCc1oc2ccc(NS(C)(=O)=O)cc2c1C(=O)c1ccc(OCCCN(CCCC)CCCC)cc1`, the compound was called inactive.

Consider `CC[C@]1(O)C[C@@H]2CN(CCc3c([nH]c4ccccc34)[C@@](C(=O)OC)(c3cc4c(cc3OC)N(C)[C@H]3[C@@](O)(C(=O)OC)[C@H](OC(C)=O)[C@]5(CC)C=CCN6CC[C@]43[C@@H]65)C2)C1`, for which the AC50 was 137 nM (active).

Regarding `COc1cc2c(c(OC)c1OC)-c1ccc(OC)c(=O)cc1[C@@H](NC(C)=O)CC2`, the AC50 is 96.8 nM (active).

Regarding `CCC1=C[C@@H]2CN(C1)Cc1c([nH]c3ccccc13)[C@@](C(=O)OC)(c1cc3c(cc1OC)N(C)[C@H]1[C@@](O)(C(=O)OC)[C@H](OC(C)=O)[C@]4(CC)C=CCN5CC[C@]31[C@@H]54)C2`, the AC50 is 109 nM (active).

For the compound `CN1CCC[C@@H]1CCO[C@](C)(c1ccccc1)c1ccc(Cl)cc1`, the AC50 is 1930 nM (active).

As for `CO[C@H]1C[C@@H]2CC[C@@H](C)[C@@](O)(O2)C(=O)C(=O)N2CCCC[C@@H]2C(=O)O[C@H]([C@H](C)C[C@@H]2CC[C@H](OCCO)[C@H](OC)C2)CC(=O)[C@H](C)C=C(C)[C@@H](O)[C@@H](OC)C(=O)[C@H](C)C[C@H](C)C=CC=CC=C1C`, the compound was classed as inactive.

As to `CCCSc1ccc2nc(NC(=O)OC)[nH]c2c1`, the compound was called inactive.

With `COC(=O)Nc1nc2ccc(C(=O)c3ccccc3)cc2[nH]1`, the AC50 was 6110 nM (active).

For the compound `CC[C@H]1OC(=O)[C@H](C)[C@@H](O[C@H]2C[C@@](C)(OC)[C@@H](O)[C@H](C)O2)[C@H](C)[C@@H](O[C@@H]2O[C@H](C)C[C@H](N(C)C)[C@@H]2O)[C@](C)(O)C[C@@H](C)CN(C)[C@H](C)[C@@H](O)[C@]1(C)O`, the AC50 was 7690 nM (active).

On to `COc1cccc2c1C(=O)c1c(O)c3c(c(O)c1C2=O)C[C@@](O)(C(C)=O)C[C@H]3O[C@H]1C[C@H](N)[C@H](O)[C@H](C)O1`, for which the result was inactive.

On to `CCCNCC(O)COc1ccccc1C(=O)CCc1ccccc1` (stereo unspecified), for which the outcome was inactive.

For `CCN(CC)CCNC(=O)c1c(C)[nH]c(/C=C2\C(=O)Nc3ccc(F)cc32)c1C`, the compound was classed as inactive.

As for `CC[C@H]1OC(=O)[C@H](C)[C@@H](O[C@H]2C[C@@](C)(OC)[C@@H](O)[C@H](C)O2)C(C)[C@@H](O[C@@H]2O[C@H](C)C[C@H](N(C)C)[C@@H]2O)[C@](C)(OC)C[C@@H](C)C(=O)[C@H](C)[C@@H](O)[C@]1(C)O` (stereo partly specified), the half-maximal activity concentration (AC50) was 5440 nM (active).
